Experimental data taken from PubChem BioAssay.

The molecules below were run against E3 ubiquitin-protein ligase XIAP (Homo sapiens) (UniProt P98170) (assay: small molecules binding XIAP protein – biophysical, small-molecule microarray, fluorescence 635 nm, primary screen (AID 1181;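 further: score merges 667 nm emission and signal to noise over triplicate slides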)). Conditions: higher = more signal.
Sequence of E3 ubiquitin-protein ligase XIAP (Homo sapiens) (P98170 whole entry, looked up): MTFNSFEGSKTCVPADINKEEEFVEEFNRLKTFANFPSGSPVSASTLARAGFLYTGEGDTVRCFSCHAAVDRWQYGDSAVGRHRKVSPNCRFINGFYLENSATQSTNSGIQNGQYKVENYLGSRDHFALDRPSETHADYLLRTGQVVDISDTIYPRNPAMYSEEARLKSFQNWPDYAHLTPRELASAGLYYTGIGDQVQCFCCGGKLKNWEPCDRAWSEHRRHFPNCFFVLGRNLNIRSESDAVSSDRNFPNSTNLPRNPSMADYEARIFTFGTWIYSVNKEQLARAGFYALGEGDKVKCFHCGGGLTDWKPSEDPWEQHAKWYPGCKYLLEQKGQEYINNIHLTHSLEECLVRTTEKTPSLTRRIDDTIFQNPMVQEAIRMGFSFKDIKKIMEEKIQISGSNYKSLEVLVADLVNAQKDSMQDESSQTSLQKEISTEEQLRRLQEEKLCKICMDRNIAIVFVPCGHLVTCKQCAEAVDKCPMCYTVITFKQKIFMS

Row | Structure (SMILES) | composite z-score
1 | C[C@]1(C(=O)NCc2ccccc2)c2ccccc2C(=O)N(Cc2ccc(OC(F)(F)F)cc2)[C@H]1c1ccc(CO)cc1 | -0.0872
2 | O=C1O[C@@H](c2ccccc2)[C@@H](c2ccccc2)N2[C@@H](c3ccc(O)cc3)[C@]3(C(=O)Nc4ccc(C#CC5=CCCCC5)cc43)[C@@H](C(=O)O)[C@H]12 | 0.332
3 | O=C(O)[C@@]1(Cc2ccccc2)N=C(c2ccc(OCCCO)cc2)O[C@H]1c1ccccc1 | -0.0095
4 | NC(=O)NCC#Cc1ccc2c(c1)[C@]1(C(=O)N2)[C@H](C(=O)N2CCCCCCC2)[C@H]2C(=O)O[C@H](c3ccccc3)[C@H](c3ccccc3)N2[C@@H]1c1ccc(OCCO)cc1 | 0.0368
5 | CC(C)C[C@@H]1NC(=O)[C@H]2C[C@@H](C(=O)NCCCCCNC(=O)CS)[C@@H](c3cccc(OCCO)c3)N2C1=O | 0.379
6 | COC(=O)[C@@]1(Cc2ccccc2)[C@H]2c3cc(C(=O)N4CCCC4)n(C)c3C[C@H]2CN1C(=O)c1ccccc1 | 0.391
7 | Cc1ccc(S[C@]2(C(=O)NCC(C)C)CC(=O)N(Cc3ccccc3)[C@@H]2c2ccc(CO)cc2I)cc1 | 0.0583
8 | COCCOC(=O)N1C(=O)[C@@]2(c3cc(C#CCCO)ccc31)[C@H](c1ccccc1OCCO)N1[C@H](c3ccccc3)[C@H](c3ccccc3)OC(=O)[C@H]1[C@@H]2C(=O)N1CCN(c2ncccn2)CC1 | -0.0304
9 | CC(c1ccccc1)C(O)C1C=CC2C(=O)NC(=O)C2N1Nc1ccccn1 (stereo not drawn) | 0.0049
10 | [N-]=[N+]=NCc1ccccc1C[C@@]1(C(=O)N2CCOCC2)N=C(c2ccc(OCCCO)cc2)O[C@@H]1c1ccccc1CN=[N+]=[N-] | -0.138
11 | O=C(NCc1ccccc1)[C@]1(CCS(=O)(=O)c2ccccc2)N=C(c2ccc(OCCCO)cc2)O[C@@H]1c1ccccc1 | 0.323
12 | O=C1c2ccccc2[C@@]2(Cc3ccccc3N(Cc3ccccc3)C2=O)[C@H](c2ccc(CO)cc2)N1C1CCCCC1 | -0.239
13 | COc1ccc(C(O)C2C=CC3C(=O)N(C)C(=O)C3N2Nc2ccccc2)cc1OCc1ccccc1 (stereo not drawn) | 0.209
14 | CCCNC(=O)[C@@]1(c2ccc([N+](=O)[O-])cc2)CC(=O)N(CC23CC4CC(CC(C4)C2)C3)[C@@H]1c1ccc(CO)cc1 | 0.182
15 | O=C1O[C@@H](c2ccccc2)[C@@H](c2ccccc2)N2[C@@H](c3ccc(O)cc3)[C@]3(C(=O)Nc4ccc(C#CC5(O)CCCCCC5)cc43)[C@@H](C(=O)N3CCCCCCC3)[C@H]12 | 0.479
16 | CC(C)CNC(=O)[C@@H]1c2ccccc2C(=O)N(Cc2cc(C(F)(F)F)cc(C(F)(F)F)c2)[C@H]1c1ccc(CO)cc1 | -0.198
17 | O=C1O[C@H](c2ccccc2)[C@H](c2ccccc2)N2[C@H]1[C@@H](C(=O)O)[C@]1(C(=O)Nc3ccc(C#CC4(O)CCCCCC4)cc31)[C@H]2c1ccc(OCCO)cc1 | -0.0181
18 | CCCC[C@@H]1C[C@H]1[C@@H](NC(=O)c1ccc(-c2ccccc2)cc1)c1ccc(-c2ccccc2)cc1 | 0.359
19 | Cc1ccccc1C(O)C1C=CC2C(=O)N(C)C(=O)C2N1N1CCCCC1 (stereo not drawn) | 0.124
20 | Cc1cc(C)c(C(O)C2C=CC3C(=O)N(C)C(=O)C3N2Nc2ccccc2)c(C)c1 (stereo not drawn) | 0.372
21 | COc1ccc(C#Cc2ccc3c(c2)[C@]2(C(=O)N3)[C@H](C(=O)NC[C@H](O)c3ccccc3)[C@H]3C(=O)O[C@H](c4ccccc4)[C@H](c4ccccc4)N3[C@@H]2c2ccc(OCCO)cc2)cc1 | -0.125
22 | C=C(C(=O)CC[C@H](OC(C)=O)c1ccc(OCCO)cc1)C(C)C | -0.177
23 | CN(C)C(=O)[C@@]1(CCC(=O)OC(C)(C)C)N=C(c2ccc(OCCCO)cc2)O[C@H]1c1ccccc1 | -0.168
24 | [N-]=[N+]=NCc1ccccc1C[C@]1(C(=O)O)N=C(c2ccc(OCCCO)cc2)O[C@H]1c1ccccc1CN=[N+]=[N-] | -0.139
25 | COc1cc(CO)ccc1OC(C)=O | -0.17
26 | CC(C)=CCCC(C)=CC(O)C1C=CC2C(=O)N(c3ccccc3)C(=O)C2N1Nc1ccccc1 (stereo not drawn) | 0.0655
27 | CC(C)c1ccc(NN2C(C(O)c3ccc(N(C)C)cc3)C=CC3C(=O)N(c4ccccc4)C(=O)C32)cc1 (stereo not drawn) | 0.391
28 | COCCOC(=O)N1C(=O)[C@@]2(c3cc(C#CCC(C(=O)OC)C(=O)OC)ccc31)[C@H](C(=O)N1CCCCCCC1)[C@H]1C(=O)O[C@H](c3ccccc3)[C@H](c3ccccc3)N1[C@@H]2c1ccc(OCCO)cc1 | 0.611
